# Assay results published in PubChem BioAssay (NCATS).
# Inconclusive results are not listed. Activity calls are given as the source filed them. Calls follow the shape of the dose curve; as a rule, active = well fitted cell-killing curve with a large enough effect; inconclusive = small, poorly fitted or top-dose-only effect; inactive = no such curve, though single readings can be large or run the other way.
# Experiment: qHTS of pediatric cancer cell lines to identify multiple opportunities for drug repurposing: Primary screen for NB-EBc1 cells (AID 1347095);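 also: plate controls were DMSO neutral control for no effect and bortezomib for full effect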
# Conditions: NB-EBc1 neuroblastoma viability, CellTiter-Glo luminescence, 48 h; series mostly up to 46 µM; activity change, negative = cytotoxic: at the top concentration
# Outline: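 Quantitative HTS format: each compound titrated (MIPE 11 points from 0.78 nM, NPC 8 points from 0.59 nM) onto cells plated 5 hours earlier. After 48 h at 37 degrees C, CellTiter-Glo luminescence was recorded.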
row,SMILES,"activity change, negative = cytotoxic"
1,C=CCn1c(=O)n([C@@H]2O[C@H](CO)[C@@H](O)[C@H]2O)c2nc(N)[nH]c(=O)c21,13.9% (inactive)
2,O=C1c2c(O)cccc2Cc2cccc(O)c21,26.7% (inactive)
3,CC1(C)OC(=O)NC1=O,26.5% (inactive)
4,CCOc1ccc2ccccc2c1C(=O)N[C@@H]1C(=O)N2[C@@H]1SC(C)(C)[C@@H]2C(=O)O,24.6% (inactive)
5,CC1CC(OC(=O)C(O)c2ccccc2)CC(C)(C)N1C (centres undefined),12.4% (inactive)
6,OCC(CO)N[C@H]1C[C@](O)(CO)[C@@H](O)[C@H](O)[C@H]1O,12.9% (inactive)
7,CCn1cc(C(=O)O)c(=O)c2cnc(N3CCNCC3)nc21,6.07% (inactive)
8,CC1(C)CO[C@@H](CC(=O)O)CN1,18% (inactive)
9,CCCCC(CC)COC(=O)c1ccccc1O (centres undefined),15% (inactive)
10,CCN(CC)C(=O)Nc1ccc(OCC(O)CNC(C)(C)C)c(C(C)=O)c1 (centres undefined),13.6% (inactive)
11,C[C@@H]1CC[C@@]2(OC1)O[C@H]1C[C@H]3[C@@H]4CC[C@H]5C[C@@H](O)CC[C@]5(C)[C@H]4CC(=O)[C@]3(C)[C@H]1[C@@H]2C,21.8% [at 4.84 µM] (inactive)
12,C[C@@H]1CN(c2c(F)c(F)c3c(=O)c(C(=O)O)cn(C4CC4)c3c2F)C[C@H](C)N1,72.6% [at 16.1 µM] (inactive)
13,Cc1ccc(C(C)C)cc2c(C)ccc1-2,30.1% (inactive)
14,Cc1cc(O)cc2c1O[C@](C)(CCC[C@H](C)CCC[C@H](C)CCCC(C)C)CC2,16.2% (inactive)
15,COc1ccc(S(=O)(=O)Nc2nnc(CC(C)C)s2)cc1,33.7% (inactive)
16,CCCCN1CCCC[C@H]1C(=O)Nc1c(C)cccc1C,-2.11% (inactive)
17,CC(=O)CCC(=O)O,17% (inactive)

row,SMILES,"activity change, negative = cytotoxic"
1,CN(C)CC[C@@H](c1ccc(Cl)cc1)c1ccccn1,17.6% (inactive)
2,NC(=O)NC(=O)Cc1ccccc1,2.86% (inactive)
3,CC1=C(C/C=C(\C)CCC[C@H](C)CCC[C@H](C)CCCC(C)C)C(=O)c2ccccc2C1=O,28% (inactive)
4,COc1ccccc1O,19.2% [at 92.7 µM] (inactive)
5,Nc1nc2c(ncn2CCC(CO)CO)c(=O)[nH]1,-0.478% (inactive)
6,N[C@H]1C(O)O[C@H](CO)[C@@H](O)[C@@H]1O (some centres undefined),5.3% (inactive)
7,C[C@@H](O)[C@H](N)C(=O)O,20.5% [at 16.1 µM] (inactive)
8,CC1(C)[C@@H]2CC[C@@]1(C)C(=O)C2,25% (inactive)
9,C[C@@H]1CCN(C(=O)[C@H](CCCN=C(N)N)NS(=O)(=O)c2cccc3c2NC[C@H](C)C3)[C@@H](C(=O)O)C1,14.4% (inactive)
10,Nc1ccc(S(=O)(=O)Nc2ccccc2)cc1,32.4% (inactive)
11,Oc1cccc(O)c1,19.4% (inactive)
12,NCCNCCNCCNCCN,2.04% [at 9.22 µM] (inactive)
13,C[C@H](N)[C@H](O)c1cccc(O)c1,9.41% (inactive)
14,O=C(Oc1ccccc1C(=O)O)c1ccccc1O,27.6% (inactive)
15,Nc1ccc(S(=O)(=O)NC(=O)c2ccccc2)cc1,4.2% (inactive)
16,Cc1cc2nc3c(=O)[nH]c(=O)nc-3n(C[C@H](O)[C@H](O)[C@H](O)CO)c2cc1C,12.3% [at 16.1 µM] (inactive)
17,O=C1O[C@H]([C@@H](O)CO)C(O)=C1O,2.89% (inactive)
